Screening data as filed in PubChem.
An excerpt weighted towards active compounds, which were near 13% of everything screened.
Pf growth 96h: Primary qHTS for delayed death inhibitors of the malarial parasite plastid, 96 hour incubation; 6.9% of 320,000 active; P. falciparum luciferase reporter growth, 96 h; Potency, µM (top dose mostly 28.7 µM), inactives show at the top dose activity change, negative = inhibition, usual class: inhibitors; AID 504834, 2011; also: potency is read from the fitted curve at half-maximal effect
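Infected RBCs, 2% Hct / 0.05% parasitemia final; luciferase-reporter P. falciparum; cpd 96 h, 37 C, 5% CO2; luciferase detection reagent; luminescence.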
Pf growth 48h: Primary qHTS for delayed death inhibitors of the malarial parasite plastid, 48 hour incubation. P. falciparum luciferase growth in erythrocytes, 48 h. Potency, µM (doses to about 28.7 µM), for inactives: at the highest dose activity change, negative = inhibition, actives largely listed as inhibitors. 5.9% of 310,000 active; also: potency is read from the fitted curve at half-maximal effect
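Firefly luciferase activity from engineered P. falciparum reports growth; inhibitors lower the luminescent signal. Cultures contained 2% hematocrit erythrocytes at 0.1% final parasitemia.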
HCV inh: qHTS Assay for Inhibitors of Hepatitis C Virus (HCV) | Huh7.5.1 HCVcc-Cre infection, luciferase reporter, 44 h | Potency, µM (titrated, usually from 41.8 µM), without a hit: at the top dose activity change, negative = inhibition, most hits filed as inhibitors | 3.4% of 340,000 active; also: potency is read from the fitted curve at half-maximal effect
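After 44 h co-culture of compound, cells and HCVcc-Cre (~0.5 moi), substrate is added for 15 min at room temperature and luciferase measured over 15 sec. Cells were seeded at 1,000/well and pre-cultured 4 h.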
HCMV inh: qHTS Assay for inhibitors of the human cytomegalovirus (HCMV). HFF cells, HCMV-luciferase reporter, 72 h; hits give low values. activity change, negative = inhibition, % at 57.5 µM. 4.5% of 410,000 active; in the data active = activity change below about -60%; inconclusive = no clear call, values can overlap the other calls; inactive = above about -39%
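Luciferase read-out from HCMV-luciferase-infected HFFs (MOI 1 PFU/cell) 72 h post infection at 37C; compounds added after 16 h cell attachment; activity normalized between buffer-only basal and Salinomycin (10uM) inhibitor controls.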
* hit, by the source's call. Unless noted, calls follow the shape of the dose curve; as a rule, active = well fitted inhibition curve with a large enough effect; inconclusive = small, poorly fitted or top-dose-only effect, or another doubt; inactive = no such curve, though single readings can be large or run the other way. % is scaled to controls: 0 for no effect and ±100 for the full control effect.

Results for O=C(CSc1nnc(-c2cc3ccccc3cc2O)n1Cc1ccco1)N1CCc2ccccc2C1 ?
Pf growth 96h: 1.7µM*; HCV inh: inconclusive; HCMV inh: -3

What do the screens show for `Cc1cc2c(Nc3ccc(C(=O)O)cc3)ncnc2s1`?
Pf growth 96h: -60%; Pf growth 48h: 9%; HCV inh: 15%; HCMV inh: 28

What do the screens show for `COc1ccc(-c2nnc(SCC(=O)Nc3ccc(F)cc3)s2)cc1`?
HCMV inh: -12

Results for NCCOc1ccccc1-c1ccccc1 ?
Pf growth 96h: -9%; Pf growth 48h: 0%; HCV inh: 4%; HCMV inh: 24

Results for CCC(=O)N1CCc2cc(CNC(=O)Nc3ccc(OC)cc3OC)ccc21 ?
HCMV inh: 10

How did O=C(CSCc1ccc([N+](=O)[O-])cc1)Nc1ccccc1C(=O)O do in these assays?
Pf growth 96h: 9.3µM*; Pf growth 48h: 2%; HCV inh: 7%; HCMV inh: -17

Results for NC(=O)c1c(N)sc2c1CCCCC2 ?
Pf growth 96h: inconclusive; Pf growth 48h: 6%; HCV inh: -16%; HCMV inh: 38

How did CC(=O)c1cccc(N(CC(=O)NCCc2ccccc2)C(=O)c2csnn2)c1 do in these assays?
Pf growth 96h: -8%; Pf growth 48h: 7%; HCV inh: 13%; HCMV inh: 22

Results for O=C(Nc1nc(-c2ccc3c(c2)OCO3)cs1)C1COc2ccccc2O1 (stereo unspecified) ?
Pf growth 96h: 15%; Pf growth 48h: 20%; HCV inh: 2%; HCMV inh: -27

What do the screens show for `CC(Sc1ccc(S(=O)(=O)N2CCCC2)cn1)C(N)=O` (stereo unspecified)?
Pf growth 96h: -13%; Pf growth 48h: -5%; HCV inh: 13%; HCMV inh: 51

How did CCOc1ccc(C(O)(CCC(C)C)C(CN2CCOCC2)c2ccccc2)cc1 (stereo unspecified) do in these assays?
Pf growth 96h: 12%; Pf growth 48h: 7.4µM*; HCV inh: inconclusive; HCMV inh: inconclusive

Results for O=C(NC1CC1)C1=C[C@@H](c2csc3ccccc23)C[C@@H](OCc2ccc(CO)cc2)O1 ?
Pf growth 96h: 13µM*; Pf growth 48h: inconclusive; HCV inh: -6%; HCMV inh: -15

How did CC1CCN(Cc2c(C(=O)N/N=C/c3ccc(C(C)C)cc3)nnn2-c2nonc2N)CC1 do in these assays?
Pf growth 96h: 1.7µM*; Pf growth 48h: inconclusive; HCV inh: -1%; HCMV inh: -4

Results for CN1CCN(CCCNC(=O)CN2C(=O)COc3ccccc32)CC1 ?
Pf growth 96h: 20%; Pf growth 48h: 6%; HCV inh: 6%; HCMV inh: 5

How did COc1ccccc1C(=O)Nc1ccc(S(=O)(=O)N2CCc3ccccc32)cc1 do in these assays?
Pf growth 96h: inconclusive; HCV inh: -34%; HCMV inh: -29

What do the screens show for `O=[N+]([O-])c1cc(-c2nc(-c3ccccc3)no2)ccc1NC1CCCCC1`?
HCMV inh: 2

What do the screens show for `CCN(CC)S(=O)(=O)c1cccc(NC(=O)/C=C/c2ccc([N+](=O)[O-])cc2)c1`?
Pf growth 96h: inconclusive; Pf growth 48h: -1%; HCV inh: inconclusive; HCMV inh: -15

What do the screens show for `CCC1CN(C(=O)N2CCC(C(=O)NCc3ccccc3OC)CC2)c2ccccc2O1` (stereo unspecified)?
Pf growth 96h: 13µM*; Pf growth 48h: inconclusive; HCV inh: 16µM*; HCMV inh: -12

Results for Cc1cc(N(C)C)nc(Nc2ccccc2)n1 ?
Pf growth 96h: 12µM*; Pf growth 48h: 13µM*; HCV inh: inconclusive; HCMV inh: -17

How did Fc1ccc(-c2csc3[n+]2CCS3)cc1 do in these assays?
Pf growth 96h: 4.1µM*; Pf growth 48h: 10µM*; HCV inh: 11%; HCMV inh: -2

What do the screens show for `Cn1nc(C(=O)Nc2ccc(S(=O)(=O)N3CCCCC3)cc2)c2ccccc2c1=O`?
Pf growth 96h: 8.3µM*; Pf growth 48h: inconclusive; HCV inh: -10%; HCMV inh: 13

How did Cc1cc(C)cc(OCC(=O)NCC(c2ccc(Cl)cc2)N2CCCCC2)c1 (stereo unspecified) do in these assays?
HCMV inh: -3

How did CCOc1cc(-c2c(C#N)c(N)nc3c2CCc2ccccc2-3)ccc1O do in these assays?
Pf growth 96h: -4%; Pf growth 48h: inconclusive; HCV inh: inconclusive; HCMV inh: -19

How did CC(=O)Nc1ccc(Nc2cc(C)nc3c(-c4ccccc4)c(C)nn23)cc1 do in these assays?
Pf growth 96h: 3.7µM*; Pf growth 48h: inconclusive; HCV inh: inconclusive; HCMV inh: -33

Results for CC(C)NC(=O)c1cc(C(=O)c2cc(Cl)ccc2O)coc1=N ?
Pf growth 96h: inconclusive; Pf growth 48h: -21%; HCV inh: -25%; HCMV inh: -4

How did COc1ccc(C2c3cc(OC)c(OC)cc3CC(=O)N2c2cccc(C#N)c2)cc1 (stereo unspecified) do in these assays?
HCMV inh: 3

How did CC(C)c1ccc(N2C(=O)NC(=O)/C(=C\C=C\c3ccco3)C2=O)cc1 do in these assays?
Pf growth 96h: -39%; Pf growth 48h: 12%; HCV inh: inconclusive; HCMV inh: -95*

Results for CCN(CC)c1ccc(CNCCCSc2nnnn2C)cc1 ?
HCMV inh: -14

What do the screens show for `COc1cccc(-c2nc3ccc([N+](=O)[O-])cc3o2)c1`?
Pf growth 96h: 0%; Pf growth 48h: 58%; HCV inh: 27%; HCMV inh: -79*

How did CCc1ccc(C(=O)c2cn(CC(=O)Nc3ccc(OC)c(Cl)c3)c3nc(C)ccc3c2=O)cc1 do in these assays?
HCMV inh: -3

What do the screens show for `O=C(NCCc1ccccc1)O[C@H]1CC[C@@]23CCCN2C(=O)CCC[C@H]3[C@H]1Cc1ccccc1`?
HCMV inh: -3

How did Cc1cc(C)cc(OCC(=O)NC(Cc2c[nH]c3ccccc23)C(=O)O)c1 (stereo unspecified) do in these assays?
HCMV inh: 5

What do the screens show for `c1cc(-c2nnc3sc(C4CCCCC4)nn23)ccn1`?
Pf growth 96h: inconclusive; Pf growth 48h: inconclusive; HCV inh: -18%; HCMV inh: -80*

How did CCN(CC)Cc1cc(Nc2ccnc3cc(Cl)ccc23)ccc1O do in these assays?
Pf growth 96h: 0.0033µM*; Pf growth 48h: 0.0047µM*; HCV inh: 7.9µM*; HCMV inh: -28

What do the screens show for `Cc1ccc(OCCOC(=O)c2cc(S(=O)(=O)N3CCCCC3)ccc2N2CCOCC2)cc1`?
Pf growth 96h: 13µM*; Pf growth 48h: inconclusive; HCV inh: inconclusive; HCMV inh: -40

Results for CCCc1cc(=O)oc2cc(C)c3c(-c4cccc(OC)c4)coc3c12 ?
HCMV inh: -2
